# Reference: PubChem BioAssay (NCI)
# The panel holds about 83,000 compounds, 20% with a hit somewhere; the sample as a whole holds those more often.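 Values shown are percent growth following 48 h exposure of cells in 96-well plates to a single concentration of compound; below 10 was considered active.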 Unmarked numbers belong to inactive results. Calls of active or inactive are those of the source.
# Legend:
# Assay in all cases: NCI-60 one-dose screen, 48 h (100 = growth as untreated, 0 = no growth, -100 = all killed)
# Conditions in all cases: 10 µM
# [1] = system: NCI-H23 lung
# [2] = system: NCI-H226 lung
# [3] = system: NCI-H322M lung
# [4] = system: HOP-62 NSCLC
# [5] = system: NCI-H460 lung
# [6] = system: HOP-92 NSCLC
# [7] = system: NCI-H522 lung
# [8] = system: A549/ATCC NSCLC
# [9] = system: 786-0 renal
# [10] = system: COLO 205 colon
Compound,growth [1],growth [2],growth [3],growth [4],growth [5],growth [6],growth [7],growth [8],growth [9],growth [10]
COc1cc(/C=N/NC(=O)c2ccc3nc(-c4ccc(Cl)cc4)[nH]c3c2)cc(OC)c1OC,-68.4% (active),-50.5% (active),3.86% (active),-77.5% (active),-34.8% (active),-64.5% (active),-44.2% (active),29.2%,-4.1% (active),-9.12% (active)
COc1cccc2nc(Nc3ccc(F)c(NC(=O)c4ccc(CN5CCN(C)CC5)c(C(F)(F)F)c4)c3)ccc12,-17.8% (active),17%,32.7%,-36.4% (active),-68.8% (active),-22.8% (active),-60.9% (active),18.5%,-66.3% (active),-78.7% (active)
OCCCNc1oc(-c2ccccc2)nc1[P+](c1ccccc1)(c1ccccc1)c1ccccc1,-1.07% (active),-5.46% (active),31.9%,17.9%,3.97% (active),-24.1% (active),2.08% (active),29.6%,11.2%,-52.3% (active)
COc1ccc(/C=N/N=C(\C)c2ccc3c(c2)Nc2ccccc2S3)cc1O,35.9%,49.2%,71.2%,80.1%,41.1%,74.1%,48.3%,63.9%,73.9%,99.9%
CC(C)CCSc1nc(NC2CC2)c(C#N)c(-c2ccc(C(C)C)cc2)n1,101%,106%,113%,94.9%,120%,114%,90.7%,106%,93.6%,126%
O=C(N/N=C/c1ccc(B(O)O)o1)c1[nH]c2ccc(Br)cc2c1-c1ccccc1,24%,38.2%,61.2%,44.3%,11%,58.9%,-51% (active),31.1%,41.6%,-43.2% (active)
O=C(CSc1nnc(-c2c[nH]c3ccccc23)n1-c1ccccc1)c1ccc(Br)cc1,54%,39.1%,45.7%,73.6%,34.5%,28.1%,46.3%,29.9%,82.4%,13.5%
CN1C(=O)N(C)C2SC(N/N=C/c3ccc(F)cc3)=NC21 (stereo not given),63.5%,75.6%,97.4%,53.5%,32.6%,71.1%,14.7%,49.6%,50.2%,46.5%
CN1C(=O)N(C)C2SC(N/N=C/c3cccs3)=NC21 (stereo not given),38.4%,68.2%,69.3%,37.7%,13.2%,55.6%,-14.6% (active),44.2%,37.3%,26.8%
CC1=C(C(=O)OC(C)C)C(c2ccc(O)cc2)NC(=S)N1 (stereo not given),98.8%,99.2%,102%,104%,124%,112%,93.1%,109%,95.7%,119%
Cc1ccc(-c2cc(-c3cc4ccccc4nc3Cl)[nH]c(=S)n2)cc1,71.5%,74.2%,81.7%,90.1%,83.3%,44.7%,37.8%,85.5%,74.3%,89.5%
COc1ccc(N2N=C(c3ccc4c(c3)OCCO4)CC2c2cccc(NC(=O)CCCNS(=O)(=O)c3ccc(F)cc3)c2)cc1 (stereo not given),85.7%,74.5%,75%,89.6%,64.8%,81.6%,58.9%,61.8%,66.6%,84%
COc1ccc(-c2nc(S(=O)(=O)c3ccc(C)cc3)c(S(=O)(=O)CC(=O)N(C)Cc3ccccc3)o2)cc1,44%,78.7%,93.1%,82.1%,82.6%,27.2%,-1.9% (active),84.9%,22.2%,45.9%
O=C1NC(=NC23CC4CC(CC(C4)C2)C3)N/C1=C\c1ccc2ncccc2n1,-53.7% (active),-15.6% (active),-10.2% (active),-5.42% (active),-8.97% (active),-14.6% (active),-20.6% (active),2.65% (active),2.78% (active),-19.3% (active)
O=C1Nc2cc(-c3ccc(NC(=O)c4cccs4)cc3)ccc2/C1=C/c1ccc[nH]1,66.4%,40.4%,99.3%,98.3%,83%,104%,79.4%,81.7%,98.5%,99.7%
COc1ccc(CCN2C(=O)/C(=C/c3csc(C#N)n3)SC2=S)cc1,24.3%,98.5%,86.4%,83.5%,68.2%,-5.5% (active),-69.8% (active),89%,-55.2% (active),-75% (active)
COC[C@@H](CC(C)C)N=C1NC(=O)/C(=C/c2ccc3ncsc3c2)N1,-10.5% (active),-1.9% (active),15.8%,3.81% (active),7.24% (active),3.44% (active),-3.68% (active),13.5%,23.5%,-11.8% (active)
COc1ccc(C(=O)/C=C/c2cc(F)cc(C(F)(F)F)c2)cc1S(N)(=O)=O,-74.8% (active),-29.3% (active),-3.66% (active),-47.4% (active),-25.3% (active),-9.39% (active),-79.6% (active),3.37% (active),-81% (active),-53.1% (active)
COc1cc2c3c(n(CCCn4ccnc4)c(=O)c2cc1OC)-c1nc2c(cc1C3=O)OCO2,20%,30.3%,71.6%,22.7%,8.7% (active),117%,40.4%,47.7%,12.1%,34.2%
COc1cccc(COc2ccc(/C=C3\Oc4cc(O)ccc4C3=O)cc2)c1,46.7%,51.3%,89.4%,17.6%,27.4%,16.3%,35.9%,71.4%,-58% (active),113%
Cc1nc2c(cnn2-c2ccccc2)c(=O)n1-c1ccc(NC(=O)c2ccc(F)cc2)cc1,50.2%,56.2%,86.1%,64.6%,54.4%,85.2%,63.9%,54.6%,82.5%,62.3%
CN(C)c1ccc(/C=C/c2nc3ccccc3c(=O)n2CC(=O)Nc2ccccc2)cc1,58.8%,-6.92% (active),48.6%,37.3%,16.8%,15.3%,48.7%,33.6%,20.1%,69.6%
O=C(c1ccccc1)n1ccc(-c2cc3cc(Br)ccc3oc2=O)n1,19%,27.5%,31.1%,20%,9.4% (active),34.7%,1.16% (active),33.9%,16.1%,11%
Cc1ccc(NC(=O)c2ccc(-n3c(=O)[nH]c4ccccc4c3=O)cc2)cc1,88.2%,61%,99.9%,82%,86.3%,36.5%,13.8%,113%,36.7%,109%
Cc1ccc(-c2nc3ccc(C(=O)N=Nc4c(O)[nH]c5ccc(Cl)cc45)cc3[nH]2)cc1,-83.8% (active),-17.6% (active),3.76% (active),-73.7% (active),4.47% (active),-35.8% (active),-81.3% (active),28%,-42.9% (active),3.66% (active)
